Source: PubChem BioAssay (NCATS)
Results filed as inconclusive are left out. Unmarked numbers belong to inactive results. Calls of active or inactive are those of the source. Calls follow the shape of the dose curve; as a rule, active = well fitted cell-killing curve with a large enough effect; inconclusive = small, poorly fitted or top-dose-only effect, or effect the other way; inactive = no such curve, though single readings can be large or run the other way.

assay: Quantitative High-Throughput drug screen in 47 multiple myeloma cell lines against the NCATS MIPE library collection: MM1S_ATCC cell viability assay (AID 1918980); settings: MM1S myeloma viability, CellTiter-Glo ATP luminescence, 48 h; series mostly up to 45.8 µM; viability (% of control): at the top concentration; also: nearly all actives have a fitted effect of over 45% in size
Excerpt: PI: Beverly A. Mock Ph.D.
Laboratory of Cancer Biology and Genetics,
Center for Cancer Research, National Cancer Institute,
National Institute of Health, Bethesda, Maryland
Drug resistance and disease progression are common in multiple myeloma (MM) patients, underscoring the need for new therapeutic combinations. […] We hypothesized that effective combinations would reduce MYC expression and enhance p16 activity. […] These preclinical data identify potentially useful drug combinations for evaluation in drug-resistant MM and reveal potential mechanisms of combined drug sensitivity.
Described herein is the primary MIPE qHTS used to cherrypick compounds. Validated compounds were then further tested for potential synergistic activiy.
[1] Peat TJ, Gaikwad SM, Dubois W, Gyabaah-Kessie N, Zhang S, Gorjifard S, Phyo Z, Andres M, Hughitt VK, Simpson RM, Miller MA, Girvin AT, Taylor A, Williams D, D'Antonio N, Zhang Y, Rajagopalan A, Flietner E, Wilson K, Zhang X, Shinn P, Klumpp-Thomas C, McKnight C, Itkin Z, Chen L, Kazandijian D, Zhang J, Michalowski AM, Simmons JK, Keats J, Thomas CJ, Mock BA. Drug combinations identified by high-throughput screening promote cell cycle transition and upregulate Smad pathways in myeloma. Cancer Lett. 2023 Aug 1;568:216284. doi: 10.1016/j.canlet.2023.216284. Epub 2023 Jun 24. PMID: 37356470; PMCID: PMC10408729.
SEQUENCE No. (e.g., 1, 2, 3, etc.); […] (e.g., Cells, Incubation, Reagent, etc.); VALUE and DESCRIPTION.
1; Cells; 5 uL; white, solid bottom 1536-well Greiner assay plate.
2; Compounds; 23 nL; Kalypsis pin tool (Wako USA) equipped with a 1536-well pin head to transfer to the assay plates.
3; Incubation; 48 hours; 37C incubation.
4; Reagent;5uL; CellTiter Glo (Promega).
5; Detector; 425V; Luminescence; Viewlux PerkinElmer.
NOTES (numbers refer to Sequence numbers above)
1. The cell-based screening methods employed in this study were like those previously published. Briefly, the corresponding myeloma cell lines were screened in 1,536-well plates with 500 cells, 5-uL per well for inhibition of cell viability (assessed by measuring ATP levels with CellTiterGlo).
2. NCATS MIPE 4.0 library of approved and investigational drugs were added using the Kalypsis pin tool. Wells treated with DMSO only for 100% viability and media only for 0% viability were used as controls.
3. The assay plates were covered and incubated for 48 hours in a 37C, 5% CO2 incubator with controlled humidity.
4. After 48 hours, CellTilter-GloTM luminescent substrate mix (Promega) reagent was added to the assay plate and plates we incubated for 5 min at room temperature.
5. Signal was measured as median relative luminescence units on a ViewLux (PerkinElmer) multiplate reader.
[1] Heske CM, Davis MI, Baumgart JT, Wilson K, Gormally MV, Chen L, Zhang X, Ceribelli M, Duveau DY, Guha R, Ferrer M, Arnaldez FI, Ji J, Tran HL, Zhang Y, Mendoza A, Helman LJ, Thomas CJ. Matrix Screen Identifies Synergistic Combination of PARP Inhibitors and Nicotinamide Phosphoribosyltransferase (NAMPT) Inhibitors in Ewing Sarcoma. Clin Cancer Res. 2017 Dec 1;23(23):7301-7311. doi: 10.1158/1078-0432.CCR-17-1121. Epub 2017 Sep 12. PMID: 28899971; PMCID: PMC6636827.
Potency is read from the fitted curve at half-maximal effect.

Row | SMILES | Potency | viability (% of control)
1 | S=P(N1CC1)(N1CC1)N1CC1 | 18.7 µM (active) | –
2 | O=C(O)CSCC(=O)NC1CCSC1=O (stereo not given) | – | 152%
3 | CC[C@H](NC(C)C)[C@H](O)c1ccc(O)c2[nH]c(=O)ccc12 | 0.235 µM (active) | –
4 | CNS(=O)(=O)CCc1ccc2[nH]cc(C3CCN(C)CC3)c2c1 | 0.469 µM (active) | –
5 | CCN(CC)CCn1c(=O)c(Cc2ccc(OC)cc2)nc2ccccc21 | – | 126%
6 | Cc1cc(NS(=O)(=O)c2ccc(N)cc2)no1 | 9.35 µM (active) | –
7 | CCCCOc1ccc(CC(=O)NO)cc1 | 2.64 µM (active) | –
8 | NC(N)=NC(N)=NCCc1ccccc1 | 2.96 µM (active) | –
9 | CC1(C)[C@H](C(=O)O)N2C(=O)C[C@H]2S1(=O)=O | 26.4 µM (active) | –
10 | C[C@]12C=CC(=O)C=C1CC[C@@H]1[C@@H]2C(=O)C[C@@]2(C)[C@H]1CC[C@]2(O)C(=O)CO | – | 129% [at 23.2 µM]
11 | COc1ccc(C(=O)CC(=O)c2ccc(C(C)(C)C)cc2)cc1 | 1.05 µM (active) | –
12 | COc1cnc(NS(=O)(=O)c2ccc(N)cc2)nc1 | 29.6 µM (active) | –
13 | COc1cc(NCc2ccc3nc(N)nc(N)c3c2C)cc(OC)c1OC | 8.33 µM (active) | –
14 | CC(N)C12CC3CC(CC(C3)C1)C2 (stereo not given) | – | 129%
15 | COC(=O)Nc1nc2ccc(Sc3ccccc3)cc2[nH]1 | 2.09 µM (active) | –
16 | COCCCOc1cc(C[C@@H](C[C@H](N)[C@@H](O)C[C@H](C(=O)NCC(C)(C)C(N)=O)C(C)C)C(C)C)ccc1OC | 0.0743 µM (active) | –
17 | C[C@@H](CN1CC(=O)NC(=O)C1)N1CC(=O)NC(=O)C1 | 3.32 µM (active) | –
18 | O=P(O)(O)C(O)(Cc1cccnc1)P(=O)(O)O | – | 117%
19 | Nc1nc(F)nc2c1ncn2[C@@H]1O[C@H](CO)[C@@H](O)[C@@H]1O | 0.209 µM (active) | –
20 | CN(Cc1cc(Br)cc(Br)c1N)C1CCCCC1 | – | 113%

Row | SMILES | Potency | viability (% of control)
21 | CC(=O)[C@H]1CC[C@H]2[C@@H]3CCC4=CC(=O)CC[C@]4(C)[C@H]3CC[C@]12C | 3.72 µM (active) | –
22 | O[C@@H](CNC[C@H](O)[C@H]1CCc2cc(F)ccc2O1)[C@@H]1CCc2cc(F)ccc2O1 | 20.9 µM (active) | –
23 | C#CCN[C@@H]1CCc2ccccc21 | – | 115%
24 | Cc1nnc(NS(=O)(=O)c2ccc(N)cc2)s1 | 2.64 µM (active) | –
25 | O=NN(CCCl)C(=O)NC1CCCCC1 | – | 149%
26 | O=C(N[C@H](CO)[C@H](O)c1ccc([N+](=O)[O-])cc1)C(Cl)Cl | – | 122%
27 | COc1cc2nc(N3CCCN(C)CC3)nc(NC3CCN(Cc4ccccc4)CC3)c2cc1OC | 2.64 µM (active) | –
28 | COc1cc([C@@H]2c3cc4c(cc3[C@H](O)[C@H]3COC(=O)[C@H]23)OCO4)cc(OC)c1OC | – | 10.5%
29 | C1CCC(C(CC2CCCCN2)C2CCCCC2)CC1 (stereo not given) | 6.62 µM (active) | –
30 | Cc1onc(-c2ccccc2Cl)c1C(=O)N[C@@H]1C(=O)N2[C@@H]1SC(C)(C)[C@@H]2C(=O)O | 14.8 µM (active) | –
31 | CCN(C)C(=O)Oc1cccc([C@H](C)N(C)C)c1 | – | 149%
32 | CC(C)(Sc1cc(C(C)(C)C)c(O)c(C(C)(C)C)c1)Sc1cc(C(C)(C)C)c(O)c(C(C)(C)C)c1 | 4.18 µM (active) | –
33 | CC(C)Cn1cnc2c(N)nc3ccccc3c21 | 4.69 µM (active) | –
34 | Nc1nc(N)c2nc(CNc3ccc(C(=O)NC(CCC(=O)O)C(=O)O)cc3)cnc2n1 (stereo not given) | 0.0132 µM (active) | –
35 | CC(C)(C#N)c1cc(Cn2cncn2)cc(C(C)(C)C#N)c1 | – | 149%
36 | CO[C@@]12[C@H](COC(N)=O)C3=C(C(=O)C(C)=C(N)C3=O)N1C[C@@H]1N[C@@H]12 | 0.264 µM (active) | –
37 | Nc1nc(=S)c2[nH]cnc2[nH]1 | 3.72 µM (active) | –
38 | CCCCc1oc2ccc(NS(C)(=O)=O)cc2c1C(=O)c1ccc(OCCCN(CCCC)CCCC)cc1 | 20.9 µM (active) | –
39 | NCCCC(O)(P(=O)(O)O)P(=O)(O)O | 11.8 µM (active) | –
40 | COc1cc2c(Nc3ccc(Br)cc3F)ncnc2cc1OCC1CCN(C)CC1 | 23.5 µM (active) | –
